Assay outcomes (PubChem)
Sampled rows, rich in hits. Any-hit rate of the full collection: about 3.3%.
TLR4 MyD88 comp: blocks binding of human TLR4 to MyD88; O00206+Q99836; HeLa CL3-4 TLR4/MyD88 BLA complementation, FRET ratio; inhibition, % at 8.4 µM; 200,000 compounds, 0.18% hits; AID 861; in the data active means inhibition above about 25%
ABHD5 PLIN5 PPI: inhibitors of human ABHD5-perilipin-5 interaction. Q00G26+Q8WTS1. 360,000 compounds, 0.78% hits. Split G. princeps luciferase complementation, luminescence, 4 h. inhibition, % at 4 µM;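 active means inhibition above the mean inhibition across every tested compound plus 3 SD, cut at about 22% in these data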
Target sequence (Q00G26 whole entry, looked up): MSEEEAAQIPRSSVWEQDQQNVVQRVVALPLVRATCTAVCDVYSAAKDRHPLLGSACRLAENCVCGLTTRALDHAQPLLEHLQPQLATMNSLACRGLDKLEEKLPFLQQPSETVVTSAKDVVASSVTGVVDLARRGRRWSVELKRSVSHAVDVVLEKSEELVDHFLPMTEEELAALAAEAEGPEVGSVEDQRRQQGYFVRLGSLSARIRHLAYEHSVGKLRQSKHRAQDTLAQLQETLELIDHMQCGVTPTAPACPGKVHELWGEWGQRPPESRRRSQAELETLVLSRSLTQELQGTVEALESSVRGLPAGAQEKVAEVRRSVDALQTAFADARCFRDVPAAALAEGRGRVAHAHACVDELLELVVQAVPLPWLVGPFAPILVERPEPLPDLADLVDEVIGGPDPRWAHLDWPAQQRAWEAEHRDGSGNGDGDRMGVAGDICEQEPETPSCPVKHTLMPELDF
Target sequence (Q8WTS1 whole entry, looked up): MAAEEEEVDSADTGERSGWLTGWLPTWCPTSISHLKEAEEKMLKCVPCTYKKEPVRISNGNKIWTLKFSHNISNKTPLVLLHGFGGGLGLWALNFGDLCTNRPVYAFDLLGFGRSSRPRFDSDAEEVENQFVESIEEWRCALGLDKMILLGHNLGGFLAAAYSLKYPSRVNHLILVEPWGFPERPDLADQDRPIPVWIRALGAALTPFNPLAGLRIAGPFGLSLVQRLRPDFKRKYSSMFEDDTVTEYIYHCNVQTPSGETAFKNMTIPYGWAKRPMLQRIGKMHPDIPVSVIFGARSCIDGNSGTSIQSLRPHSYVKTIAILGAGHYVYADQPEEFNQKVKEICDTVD
NOD2-RIPK2 inh: inhibitors of human NOD2-RIPK2 interaction | O43353 | CHO BLA complementation NOD2-RIPK2, CCF4 ratio | inhibition, % at 4.98 µM | 360,000 compounds, 0.38% hits; in the data active means inhibition above about 21%
rCAG binder: molecules binding r(CAG) RNA repeats. r(CAG) RNA repeat, TO-PRO-1 dye displacement fluorescence. inhibition, % at 3 µM. 370,000 compounds, 1.3% hits. AID 651821;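 active means inhibition above the plate cutoff, the mean of all test compounds on that plate plus 3 SD, cut at about 35% in these data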;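 further: higher means more dye released from RNA so lower well fluorescence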
PRMT1 FP inh: PRMT1 (human) inhibition, primary screen; recombinant PRMT1, activity-based probe fluorescence polarization; inhibition, % at 2.79 µM; 370,000 compounds, 1.3% hits; AID 652257;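 active means inhibition above about 21% made by adding two undisclosed values, limit read from the data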
TLR9-MyD88 inh: blocks human TLR9 binding to MyD88; CHO BLA complementation TLR9-MyD88, CCF4 FRET ratio; inhibition, % at 4.98 µM; 340,000 compounds, 0.21% hits;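 active means inhibition above the mean over all tested compounds plus 3 SD, cut at about 21% in these data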
rCAG bind conf: r(CAG) RNA repeat binding, confirmation; shares compounds with rCAG binder; TO-PRO-1 dye displacement fluorescence; inhibition, % at 3 µM; 4,300 compounds, 70% hits; AID 652065;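 active means inhibition above a per-plate cutoff, the mean inhibition of sample wells plus 3 SD, cut at about 35% in these data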;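 further: loss of TO-PRO-1 fluorescence as compound displaces dye from 1x1 AA loop RNA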
dCAG dye counter: counter-screen for rCAG RNA binders: DNA CAG dye complex inhibitors; shares compounds with rCAG binder; d(CAG) DNA oligo TO-PRO-1 dye displacement, fluorescence; inhibition, % at 3 µM; 4,300 compounds, 94% hits; AID 652068;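 active means inhibition above its plate's cutoff, the mean test-well inhibition plus 3 SD, cut at about 4.8% in these data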;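 further: hits displace the dye from DNA and so lower well fluorescence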
DNA CAG DR: counter-screen for rCAG binders: inhibitors of DNA CAG TO-PRO-1 complex. shares compounds with rCAG binder. DNA CAG/GTC duplex TO-PRO-1 dye displacement fluorescence. IC50, µM. 250 compounds, 20% hits; in the data active means IC50 below about 10 µM
Each line names hits and unclear results; the compound was inactive in the other large screens (follow-up assays come after a bar, where shown).

O=C(Nc1cccc(C(=O)O)c1)/C(=C\c1ccc2c(c1)OCO2)NC(=O)c1ccc(Br)cc1	rCAG binder 43 | rCAG bind conf inactive | dCAG dye counter 6.9
O=C(O)c1ccc(Cl)c(S(=O)(=O)N(Cc2ccccc2)c2ccc(F)cc2)c1	rCAG binder 54.5 (no result: TLR4 MyD88 comp) | rCAG bind conf 48.2 | dCAG dye counter 12.8
COC(=O)c1sc(N2C(=O)C(O)=C(C(=O)c3ccc(C)o3)C2c2ccc(OC)c(OC)c2)nc1C (centres undefined)	rCAG binder 37 (no result: TLR4 MyD88 comp) | rCAG bind conf 36 | dCAG dye counter 9.9
O=C(Nc1ccc(C(=O)O)cc1)/C(=C\C=C\c1ccccc1)NC(=O)c1cccc(Br)c1	rCAG binder 78 | rCAG bind conf 80 | dCAG dye counter 52
COc1cc(/C=C(\C#N)C(=O)Nc2cccc(C(=O)O)c2)ccc1OCc1ccc(C)cc1	none (no result: TLR4 MyD88 comp)
Cc1cc(Br)ccc1NC(=O)C1C2CCC(O2)C1C(=O)O (centres undefined)	none (no result: TLR4 MyD88 comp)
CCCCCCCC(=O)Nc1ccc(S(=O)(=O)Nc2nccs2)cc1	rCAG binder 55 | rCAG bind conf 41 | dCAG dye counter 18
CCC(C)C(NC(=O)c1ccccc1NC(=O)c1ccc(OC)cc1)C(=O)NCCCn1ccnc1 (centres undefined)	none (no result: TLR4 MyD88 comp)
N#C/C(=N\Nc1cc(Cl)cc(Cl)c1)c1nnc2n1CCCCC2	none
CC(C)C(=O)Nc1cccc(COc2cccc(CN(Cc3ccccc3)C(=O)OC(C)(C)C)c2)c1	none (no result: TLR4 MyD88 comp)
COc1ccc2nc(N3C(=O)C(O)=C(C(=O)c4ccco4)C3c3ccc(OC)c(OC)c3)sc2c1 (centres undefined)	rCAG binder 56 (no result: TLR4 MyD88 comp) | rCAG bind conf 69 | dCAG dye counter 25 | DNA CAG DR inactive
Cc1c(Br)c([N+](=O)[O-])nn1CC(=O)Nc1ccc(Cc2ccncc2)cc1	none
CCCC(C(=O)Nc1ccc(S(=O)(=O)Nc2nccs2)cc1)c1ccccc1 (centres undefined)	rCAG binder 49 (no result: TLR4 MyD88 comp) | rCAG bind conf 36 | dCAG dye counter 9.7
CCCCCC(=O)Nc1nc(C)c(-c2csc(Nc3cc(Cl)ccc3OC)n2)s1	rCAG binder 39 | rCAG bind conf inactive | dCAG dye counter 13
COc1ccc(NC(=O)CN(C)C(=O)CSCc2ccc(C)cc2)cc1	none (no result: TLR4 MyD88 comp)
COc1ccc(CCNC(=O)C(=O)NCC2CCCN2S(=O)(=O)c2ccccc2)cc1OC (centres undefined)	none (no result: TLR4 MyD88 comp)
COc1ccc2ccccc2c1C1CC(=O)N2CN(Cc3ccco3)CSC2=C1C#N (centres undefined)	rCAG binder 49 | rCAG bind conf inactive | dCAG dye counter 14
COc1ccc(/C=C2/C(=O)N(Cc3ccccc3)N=C2C)cc1	none
Cc1ccc(NC(=O)c2ccccc2-c2ccccc2C(=O)O)cc1C	none
Cc1ccc(S(=O)(=O)Nc2cccc(S(=O)(=O)Nc3ccccc3C(=O)O)c2)c(C)c1	rCAG binder 67 (no result: TLR4 MyD88 comp) | rCAG bind conf 65 | dCAG dye counter 26
CCCCNC(=O)C(NC(=O)c1ccc2c(c1)OCO2)C(=O)c1ccccc1 (centres undefined)	none (no result: TLR4 MyD88 comp, TLR9-MyD88 inh)
O=c1[nH]c(=S)[nH]c2c1C(c1ccc(Br)cc1)c1c([nH]c(=S)[nH]c1=O)O2	rCAG binder 87, PRMT1 FP inh 45 (no result: TLR4 MyD88 comp) | rCAG bind conf 84 | dCAG dye counter 48
CC1CN(S(=O)(=O)c2ccc(C(=O)N(C)C3CCCCC3)cc2)CC(C)O1 (centres undefined)	none (no result: TLR4 MyD88 comp)
COc1ccc(OC)c(-n2c(C)ccc2-c2ccc(S(C)(=O)=O)cc2)c1	none
CC1=NN(c2ccc(C)cc2)C(=O)/C1=C/c1ccc(-c2cc([N+](=O)[O-])ccc2O)o1	rCAG binder 56 (no result: TLR4 MyD88 comp) | rCAG bind conf 64 | dCAG dye counter 34
O=C1CS/C(=N/N=C/c2ccc(OS(=O)(=O)c3ccccc3)cc2)N1	rCAG binder 40 | rCAG bind conf 38 | dCAG dye counter 9.7
Cc1cc(NC(=O)CSCC(=O)OCC(=O)Nc2ccc(OC(F)F)cc2)no1	none (no result: TLR4 MyD88 comp)
Cc1ccc(S(=O)(=O)Nc2ccc3ccccc3c2[N+](=O)[O-])cc1	rCAG binder 61 (no result: TLR4 MyD88 comp) | rCAG bind conf 52 | dCAG dye counter 18
CC(C)Oc1ccc(C(=O)N/N=C/c2ccc(-c3ccc(S(=O)(=O)Nc4ncccn4)cc3)o2)cc1	rCAG binder 54 | rCAG bind conf 65 | dCAG dye counter 22
COC(=O)[C@]12CCCCC=C1N(CCC1=CCCCC1)C(=O)[C@H](CC(=O)N1CCOCC1)C2	none (no result: TLR4 MyD88 comp, TLR9-MyD88 inh)
Cc1ccc(-n2c(SCC(=O)N/N=C/c3ccccc3OCC(=O)O)nc3ccccc3c2=O)cc1	none (no result: TLR4 MyD88 comp)
Cc1ccc(NC(CC(=O)c2ccccc2)c2ccc(F)cc2)cc1 (centres undefined)	none
O=C(O)c1ccc(Cl)c(S(=O)(=O)N(Cc2ccccc2)c2ccccc2Cl)c1	rCAG binder 72.8 (no result: TLR4 MyD88 comp) | rCAG bind conf 68.2 | dCAG dye counter 21.7
N=c1c(S(=O)(=O)c2ccc(Cl)cc2)cc2c(=O)n3ccccc3nc2n1Cc1ccco1	ABHD5 PLIN5 PPI 28, rCAG binder 36 (no result: TLR4 MyD88 comp) | rCAG bind conf 56 | dCAG dye counter 25
COc1ccc(/C=C2/SC(=S)N(CC(=O)O)C2=O)cc1OCc1ccc(Cl)cc1	none (no result: TLR4 MyD88 comp)
Cc1ccc(S(=O)(=O)Nc2cc3c4c(c2)CCN4C(=O)CC3)cc1	none (no result: TLR4 MyD88 comp)
COc1cc(C2c3cc4c(cc3OC(C)(N3CCCC3)C2C)OCO4)cc(OC)c1OC (centres undefined)	none (no result: TLR4 MyD88 comp)
O=C(O)COc1ccccc1/C=N/NC(=O)COc1ccc(-c2ccccc2)cc1	rCAG binder 66 (no result: TLR4 MyD88 comp) | rCAG bind conf 64 | dCAG dye counter 22
CCOc1ccccc1N1CCN(CC(=O)N(C)CC(=O)Nc2ccccc2CC)CC1	none (no result: TLR4 MyD88 comp)
O=C(c1cccs1)N1CC[C@H]2[C@H](CCCN2Cc2ccc(F)cc2)C1	none (no result: TLR4 MyD88 comp, ABHD5 PLIN5 PPI, NOD2-RIPK2 inh, TLR9-MyD88 inh)
CO/N=C(\C(=O)O)c1csc(NN=C(C)C)n1	none
CCN(C(=O)COC(=O)/C=C/c1ccc(OC)c(OC)c1)c1c(N)n(Cc2ccccc2)c(=O)[nH]c1=O	none (no result: TLR4 MyD88 comp)
CC1CC=C(O)C12OCC(C)(C)CO2 (centres undefined)	none (no result: TLR4 MyD88 comp)
CCCCCCCCCCCCCCCCCCNc1ccn(C2OC(COP(=O)(O)OCC3OC(n4cc(F)c(=O)[nH]c4=O)CC3O)C(O)C2O)c(=O)n1 (centres undefined)	rCAG binder 55 (no result: TLR4 MyD88 comp) | rCAG bind conf 61 | dCAG dye counter 36
COC(=O)c1sc(-c2ccc(C(C)(C)C)cc2)cc1NC(=O)CSCC(=O)O	rCAG binder 62 (no result: TLR4 MyD88 comp) | rCAG bind conf 68 | dCAG dye counter 25
CC(NC(=O)COC(=O)CCN1C(=O)C2CC=CCC2C1=O)c1ccc(Br)cc1 (centres undefined)	none (no result: TLR4 MyD88 comp)
